Screening results deposited in PubChem BioAssay by National Center for Advancing Translational Sciences (NCATS).
Only some compounds are listed: those with a hit (about 18% of all), similar ones and a draw of the others.
TDP1 inh: TDP1 (human) enzyme inhibition; Q9NUW8; recombinant TDP1, AlphaScreen DNA substrate cleavage; Potency, µM (doses to about 130 µM), for inactives: at the highest dose activity change, negative = inhibition, usual class: inhibitors; hit rate 0.28% among 350,000; AID 485290; note: nearly all actives have a fitted effect of over 40% in size
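Steps: enzyme plus compound, 15 min RT; add biotin/phosphotyrosine-FITC oligonucleotide (15 nM final), react 5 min; add donor/acceptor beads (10 ug/ml final), 10 min; read AlphaScreen. Tdp1 at 1 nM final.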
TDP1 cell noCPT: qHTS for Inhibitors of human tyrosyl-DNA phosphodiesterase 1 (TDP1): qHTS in cells in absence of CPT; AID 686978, 2013; hit rate 15% among 420,000; Potency, µM (highest dose often 46.2 µM), without a hit: at the highest dose activity change, negative = growth inhibition, actives largely listed as inhibitors; DT40 Tdp1-/- hTDP1 cells, no CPT, ATP luminescence, 48 h; note: nearly all actives have a fitted effect of over 55% in size
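No-CPT arm: Tdp1-/-;hTDP1 DT40 cells (400/well) plus compounds, incubated ≥48 hr at 37 °C. Readout CellTiter-Glo luminescence.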
VDR inh: blocks the human vitamin D receptor; VDR-SRC2-3 peptide fluorescence polarization, 2 h; Potency, µM, for the others: max response, negative = inhibition, usual class: inhibitors; hit rate 0.93% among 400,000; AID 504847
Target sequence (P11473 whole entry, looked up): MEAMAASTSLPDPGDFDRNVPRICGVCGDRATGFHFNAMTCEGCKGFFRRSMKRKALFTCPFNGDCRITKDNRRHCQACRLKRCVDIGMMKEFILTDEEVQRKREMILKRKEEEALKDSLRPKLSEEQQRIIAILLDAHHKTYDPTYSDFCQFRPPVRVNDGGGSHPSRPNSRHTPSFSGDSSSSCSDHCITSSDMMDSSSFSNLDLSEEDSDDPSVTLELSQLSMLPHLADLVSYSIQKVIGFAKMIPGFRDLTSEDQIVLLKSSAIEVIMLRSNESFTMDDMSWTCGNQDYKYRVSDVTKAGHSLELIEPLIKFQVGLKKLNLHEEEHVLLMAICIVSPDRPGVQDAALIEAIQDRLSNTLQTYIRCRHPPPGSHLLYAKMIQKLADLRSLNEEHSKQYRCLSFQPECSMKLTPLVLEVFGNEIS
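FP read-out; VDR + SRC2-3 coactivator peptide; 23 nl compound by pintool; 2 h RT incubation; reagents held at 4 deg C, protected from light.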
TDP1 cell CPT: growth inhibition of DT40 Tdp1-/-;hTDP1 cells with camptothecin (screen for TDP1 inhibitors); hit rate 12% among 420,000; Potency, µM (titrated, usually from 46.2 µM), inactives show top-dose activity change, negative = growth inhibition, most hits filed as inhibitors; chicken DT40 Tdp1-/-;hTDP1 cells + 20 nM CPT, ATP luminescence, 48 h; note: nearly all actives have a fitted effect of over 55% in size
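Cell growth measured by CellTiter-Glo luminescence after a minimum 48 h, 37 C compound exposure with 20 nM CPT in Tdp1-knockout DT40 cells stably expressing hTDP1, seeded 400/well; qHTS titration format.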
KAT2A inh: blocks human GCN5L2 histone acetyltransferase; Q92830; GCN5L2 HAT assay, ThioGlo1 CoA-SH fluorescence; Potency, µM (highest dose often 58.9 µM), inactives show at the highest dose activity change, negative = inhibition, usual class: inhibitors; hit rate 0.21% among 390,000; AID 504327
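Fluorescence readout, Ex340nm/Em540nm: ThioGlo1 (50uM final) reacts with free CoA thiol released as 20nM GCN5L2 acetylates H3(1-25) peptide (75uM) using acetyl-CoA (70uM). Compound and enzyme sat 15 min beforehand; 20 min room-temperature reaction.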
PLK1 PBD block: PLK1 (human) polo-box domain binding inhibition | AID 720504 | Plk1 PBD binding of FITC phosphopeptide, fluorescence polarization | Potency, µM, for the others: max response, negative = inhibition, actives largely listed as inhibitors | P53350 | hit rate 2.8% among 360,000; note: series mostly up to about 57 µM; nearly all actives have a fitted effect of over 65% in size
Active calls of the source: *; ? = inconclusive; nt = no result given; [ ] = another dose, or the depositor's remark. Calls come from the whole dose curve; as a rule, active = well fitted curve in the direction sought with a large enough effect; inconclusive = small, poorly fitted or top-dose-only effect, or another doubt; inactive = no such curve, though single readings can be large; an effect the other way counts as inactive or inconclusive. % is set by controls: 0 for no effect and ±100 for the full control effect; potency is the fitted concentration of half-maximal effect.

SMILES | TDP1 inh | TDP1 cell noCPT | VDR inh | TDP1 cell CPT | KAT2A inh | PLK1 PBD block
C[C@@H]1CC[C@H]2[C@H](C)[C@H]3CC[C@H]4C5[C@@H](O)CC6=CC(=O)CC[C@]6(C)[C@H]5C[C@H]4C3C(=O)N2C1 (some centres undefined) | 4.4% | ? | -6.6% | ? | nt | nt
COc1ccc(S(=O)(=O)N2CCCN(Cc3cccc(F)c3)CC2)cc1 | 2.0% | ? | -3.4% | 20.6µM* | -14.2% | -10.3%
CCCC/C=C/C(NC(=O)c1ccc(C(F)(F)F)cc1)c1ccccc1 (centres undefined) | -2.7% | nt | nt | nt | nt | nt
CC(C)(C)[C@@H]1COC(=O)[C@H](Cc2ccc(F)cc2)C/C=C\C[C@H](CC(=O)N(CCO)Cc2ccccc2)C(=O)N1 | 0.7% | 20.6µM* | 0.8% | 13µM* | -2.1% | -3.7%
COC(=O)C(CC(=O)c1ccc(Br)cc1)n1nc(C)cc1C (centres undefined) | 0.1% | ? | ? | ? | -20.3% | -19.6%
O=C(NN1CCOCC1)NC12CC3CC(CC(C3)C1)C2 | -1.2% | -32.9% | -6.2% | 5.4% | -12.3% | -12.8%
CCOc1ccccc1NC(=S)/C(=C(\[O-])c1ccc2c(c1)OCCO2)[n+]1ccc(CC)cc1 | 3.4% | nt | 44.4% | 20.6µM* | 0.1% | 21.2µM*
COc1ccc(Cc2c(-c3cccc(Br)c3)nc3cc(C)c(Br)c(C)n23)c(C)c1 | nt | -29.2% | nt | -25.0% | nt | -11.0%
COc1ccc(NC(=O)Cn2c(=O)cc(C)c3c(C)nn(C)c32)cc1 | -1.9% | 3.26µM* | 2.9% | ? | -3.9% | nt
Cc1cccc(C)c1NC(=O)c1sccc1SCC#N | 2.8% | ? | -13.3% | 11.2µM* | -6.7% | -15.1%
COc1ccccc1CNC(=O)Cn1c(=O)ccc2cc(S(=O)(=O)N3CCCC3)ccc21 | 3.3% | -28.8% | 4.8% | -26.7% | -14.0% | nt
Nc1nc2ccc(Cl)cc2cc1C(=O)NCCc1ccc(Cl)cc1Cl | nt | ? | nt | ? | nt | -15.6%
CSc1cc(C)c(OCC(=O)Nc2ccc(NC(C)=O)cc2)c(C)c1 | 7.7% | ? | -5.7% | ? | 0.4% | -13.5%
CCCNC(=O)c1ccc(N2CCC3(CC2)CC(c2ccccc2)=NO3)c(NC(=O)c2cccc(C)c2)c1 | nt | ? | -6.7% | 8.2µM* | 4.4% | -14.6%
O=C(NCc1ccc2c(c1)CCN2C(=O)c1ccc(F)cc1)c1ccc(Br)o1 | 2.5% | 4.11µM* | 12.2% | 5.17µM* | -4.3% | nt
CC(C)(C)OC(=O)C[C@@H]1C/C=C\C[C@@H](CC(=O)N(CCO)Cc2ccccc2)C(=O)NCCOC1=O | 0.0% | -21.2% | -9.4% | -21.0% | -0.4% | -12.4%
COc1ccc(C(C)C)cc1S(=O)(=O)NCCc1c(C)[nH]c2c(Cl)cccc12 | 4.5% | ? | 0.6% | 29.1µM* | -1.4% | nt
CCOc1cccc2sc(=NC(=O)CCS(=O)(=O)c3ccccc3)n(CC)c12 | 1.0% | 11.6µM* | ? | ? | 4.1% | -9.6%
COc1ccc(-c2cc(C)no2)cc1S(=O)(=O)N1CCN(c2cccc(C)c2)C(C)C1 (centres undefined) | 3.6% | 23.1µM* | 3.8% | 16.4µM* | -19.7% | 4.2%
CCCN(CCC)c1nn2c(=O)c(C(=O)NCc3cc(Br)ccc3OC)cnc2s1 | 4.5% | -29.4% | 11.4% | -19.0% | -8.3% | nt
CC[C@H](C)[C@H](NC(=O)[C@H](C)NC(=O)[C@H](Cc1cnc[nH]1)NC(=O)[C@@H]1CCCN1C(=O)CNC(=O)[C@H](CC(C)C)NC(=O)[C@H](CC(C)C)NC(=O)[C@H](Cc1ccc(O)cc1)NC(=O)CNC(=O)[C@H](C)NC(=O)[C@H](CO)NC(=O)[C@H](CC(N)=O)NC(=O)[C@H](CC(C)C)NC(=O)[C@@H](NC(=O)[C@H](Cc1c[nH]c2ccccc12)NC(=O)CN)[C@@H](C)O)C(=O)O | 12.1% | nt | 1.9% | nt | 12.0% | nt
Cc1cc(NC(=O)c2cc(-c3ccccn3)nc3ccccc23)no1 | -1.0% | -21.2% | 2.7% | -6.8% | -2.0% | 1.8%
CC(=O)Nc1cc(C(=O)NCc2ccc(C)cc2)ccc1Sc1ccc(C)cc1 | 5.2% | 23.1µM* | 10.2% | 16.4µM* | -17.2% | nt
CN(C)C(=O)NC(Nc1ccc(Cl)cc1Cl)C(Cl)(Cl)Cl (centres undefined) | -1.0% | 18.4µM* | 10.7% | ? | -23.1% | -3.7%
COc1ccc(OCC(=O)N2CCN(S(=O)(=O)c3ccc4c(c3)OCCO4)CC2)cc1 | nt | ? | nt | ? | nt | -16.8%
SMILES | TDP1 inh | TDP1 cell noCPT | VDR inh | TDP1 cell CPT | KAT2A inh | PLK1 PBD block
CCOc1ccc(-n2c(SCC(=O)N3CCCCCC3)nc3c([nH]c4ccccc43)c2=O)cc1 | 5.5% | 23.1µM* | -8.1% | 20.6µM* | -5.9% | nt
CC(=O)c1ccc2c(c1)C1C=CCC1C(C(=O)O)N2 (centres undefined) | 6.0% | -16.0% | -16.0% | -6.1% | ? | 7.52µM*
CCOC(=O)c1c(NC(=O)CSc2nnc(-c3ccc(C)cc3)o2)sc(C(C)=O)c1C | 1.5% | -25.4% | -14.3% | ? | 0.2% | -2.4%
Clc1ccccc1-c1nnn(Cc2ccc(-c3nn[nH]n3)cc2)n1 | -1.1% | ? | -22.3% | ? | -21.7% | 26.7µM*
CCCC(=O)NC(c1ccco1)c1cc(Cl)c2cccnc2c1O (centres undefined) | 10.5% | 4.61µM* | 2.7% | 3.66µM* | -1.1% | -7.8%
C=CCN1C(=O)c2ccc(C(=O)N3CCC(C(N)=O)CC3)cc2C1=O | 4.1% | 3.5% | 13.9% | 15.9% | -1.4% | -7.0%
O=S(=O)(c1ccc(NC(=S)NC23CC4CC(CC(C4)C2)C3)cc1)N1CCCCC1 | nt | 20.6µM* | nt | ? | nt | -8.8%
O=C(NCc1nnc(-c2nc3ccccc3[nH]2)o1)C1CCCCC1 | 0.4% | nt | nt | nt | nt | nt
Cc1cc(C)n(-c2ccc(C(=O)Nc3ccc(S(=O)(=O)NCc4ccco4)cc3)cc2)n1 | 9.8% | 18.4µM* | -4.0% | 18.4µM* | -5.2% | -10.4%
CCN(CC)S(=O)(=O)c1cccc(C(=O)N/N=C/c2cccc(O)c2O)c1 | 5.5% | 4.61µM* | -0.1% | 3.66µM* | -1.5% | -10.4%
CC(C)Oc1ccc(S(=O)(=O)N2CCOCC2)cc1NC(=O)c1ccc(Cl)c(S(=O)(=O)N2CCOCC2)c1 | nt | -21.7% | nt | -13.5% | nt | 0.3%
CC1CCN(S(=O)(=O)c2cc(C(=O)N3CCN(c4ccccc4)CC3)ccc2Br)CC1 | nt | 14.6µM* | nt | 23.1µM* | nt | -6.3%
Cc1cccc(N2CCN(C(=O)N3CCOCC3)CC2)c1C | -2.8% | 20.6µM* | 5.8% | ? | 4.6% | -23.2%
COc1ccc(OC)c(S(=O)(=O)N2CCCC(C(=O)NCCN3CCOCC3)C2)c1 (centres undefined) | 6.7% | 0.2% | 0.2% | -4.4% | -3.1% | 0.0%
CC1(C)Cc2nc3sc4c(=O)n(CC(=O)NCc5ccccc5)cnc4c3cc2CO1 | 4.0% | 3.66µM* | 14.5% | 4.61µM* | -3.4% | 0.6%
